# The list is not random: actives were taken first. Their share in the collection is about 3%.
# USP1-UAF1 inh = blocks the human USP1/UAF1 deubiquitinase complex | AID 743255 | 390,000 tested, 0.23% active | O94782 | Potency, µM (top dose mostly 57.1 µM), inactives show top-dose activity change, negative = inhibition, actives largely listed as inhibitors | recombinant USP1/UAF1, Ub-Rhodamine cleavage fluorescence; also: % is scaled to controls: 0 for no effect and ±100 for the full control effect; nearly all actives have a fitted effect of over 60% in size
#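 Step one: compound is pinned into 1nM USP1/UAF1 in HEPES pH 7.8 buffer with TCEP. Step two: 15 min room-temperature incubation. Step three: Ub-Rho (150nM final) starts cleavage, tracked by fluorescence over six one-minute reads.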
# GCN5L2 inh = GCN5L2 (KAT2A) acetyltransferase inhibition. GCN5L2 HAT assay, ThioGlo1 CoA-SH fluorescence. 390,000 tested, 0.21% active. AID 504327. Q92830. Potency, µM (doses to about 58.9 µM), for the others: top-dose activity change, negative = inhibition, most hits filed as inhibitors; also: % is scaled to controls: 0 for no effect and ±100 for the full control effect
#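 Titration-based screen in which CoA formation is detected via maleimide probe ThioGlo1 (50uM) turning fluorescent on thiol reaction; substrates H3(1-25) 75uM and acetyl-CoA 70uM, GCN5L2 20nM, 20 min incubation at room temperature.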
# VDR inh = inhibitors of human vitamin D receptor; P11473; VDR-SRC2-3 peptide fluorescence polarization, 2 h; Potency, µM, without a hit: max response, negative = inhibition, hits mostly inhibitors; 400,000 tested, 0.93% active; also: % is scaled to controls: 0 for no effect and ±100 for the full control effect
#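 FP read-out; VDR + SRC2-3 coactivator peptide; 23 nl compound by pintool; 2 h RT incubation; reagents held at 4 deg C, protected from light.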
# PLK1 PBD inh = blocks phosphopeptide binding to human PLK1 polo-box domain | Plk1 PBD binding of FITC phosphopeptide, fluorescence polarization | 360,000 tested, 2.8% active | Potency, µM, inactives show max response, negative = inhibition, actives largely listed as inhibitors | P53350 | AID 720504; also: series mostly up to about 57 µM; % is scaled to controls: 0 for no effect and ±100 for the full control effect; nearly all actives have a fitted effect of over 65% in size
# Target sequence (P53350 whole entry, looked up, the tested form may be a part): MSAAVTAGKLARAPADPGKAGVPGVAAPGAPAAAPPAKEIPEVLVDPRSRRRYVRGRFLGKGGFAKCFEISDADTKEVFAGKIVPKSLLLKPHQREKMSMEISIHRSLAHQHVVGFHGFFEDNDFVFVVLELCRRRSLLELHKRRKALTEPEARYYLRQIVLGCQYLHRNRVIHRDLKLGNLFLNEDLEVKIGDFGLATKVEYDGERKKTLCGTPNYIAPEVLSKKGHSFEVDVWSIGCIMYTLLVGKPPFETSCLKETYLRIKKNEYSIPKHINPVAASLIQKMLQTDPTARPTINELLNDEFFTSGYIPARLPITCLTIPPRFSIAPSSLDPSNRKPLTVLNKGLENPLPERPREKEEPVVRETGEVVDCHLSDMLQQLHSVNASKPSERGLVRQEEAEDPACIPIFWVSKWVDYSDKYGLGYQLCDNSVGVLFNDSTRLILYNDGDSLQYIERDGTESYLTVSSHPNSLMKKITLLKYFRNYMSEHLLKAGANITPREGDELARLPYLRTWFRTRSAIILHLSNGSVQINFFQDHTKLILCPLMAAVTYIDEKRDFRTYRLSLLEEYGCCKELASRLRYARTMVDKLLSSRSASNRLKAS
# TSG101-PTAP inh = blocks PTAP/TSG101 interaction to inhibit HIV-1 budding | Fluorescence polarization, FITC-PTAP peptide / Tsg101 binding | Potency, µM (titrated, usually from 115 µM), inactives show at the highest dose activity change, negative = inhibition, most hits filed as inhibitors | 340,000 tested, under 10 active; active = well fitted inhibition curve with a large enough effect in the main read-out, with a control signal flat, not every such curve was filed as active; inconclusive = small, poorly fitted or top-dose-only effect, or effect the other way, or a change in a side signal; inactive = no such curve, though single readings can be large or run the other way; also: % of control where 0% means no effect
#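 Tsg101 binding domain (10 uM final) was mixed with compound and a FITC-labeled PTAP peptide (50 nM final) in HEPES pH 7.5 buffer with NaCl, Tween 20, EDTA and TCEP; fluorescence polarization was read after 20 min at r.t.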
# * hit, by the source's call; ? = inconclusive; . = no result shown; ! = not confirmed by another sample; [ ] = another dose, or the depositor's remark. Unless noted, calls follow the shape of the dose curve; as a rule, active = well fitted curve in the direction sought with a large enough effect; inconclusive = small, poorly fitted or top-dose-only effect, or another doubt; inactive = no such curve, though single readings can be large; an effect the other way counts as inactive or inconclusive. Potency is read from the fitted curve at half-maximal effect.
SMILES,USP1-UAF1 inh,GCN5L2 inh,VDR inh,PLK1 PBD inh,TSG101-PTAP inh
COc1ccc(OC)c(CCNC(=O)CCc2nnc3ccc(N4CCOCC4)nn23)c1,-26%,0%,-20%,30µM*,-5%
CC[C@@]1(c2ccccc2OC)C(=O)N(C(=O)OC)N1C(=O)OC,?,-7%,24%,?,0%
Nc1ccc2c(S(=O)(=O)O)cccc2c1S(=O)(=O)O,?,.,25%,0%,-4%
COc1ccc(CNC(=O)CN2C(=O)COc3ccc(S(=O)(=O)N4CCCCCC4)cc32)cc1,-6%,0%,1%,.,.
Cc1ccc(C(=O)Nc2cccc(NC(=O)c3ccc(C)c([N+](=O)[O-])c3)n2)cc1[N+](=O)[O-],-21%,-3%,-7%,3%,-6%
O=C(O/N=C1/CCCc2occc21)c1ccc(F)cc1,-11%,-5%,?,12µM*,-9%
C[C@H](NC(=O)CCn1nnc2ccccc2c1=O)C(=O)O,-21%,-4%,-22%,3%,-5%
S=c1[nH]nc(-c2ccccn2)n1/N=C/c1cccc2ccccc12,-14%,-7%,-5%,27µM*,-2%
COC(=O)Oc1ccc(/C=N/NC(=O)CN(c2ccccc2Br)S(C)(=O)=O)cc1OC,-22%,0%,-11%,-2%,-7%
COC(=O)[C@H]1O[C@@H](c2cc(OC)c(C)c(OC)c2OCc2ccccc2)[C@H](C)[C@H]2O[C@@]12C,.,.,0%,.,.
Cc1ccc(CCNC(=O)C2CCCN(S(=O)(=O)c3ccc4c(c3)oc(=O)n4C)C2)cc1 (stereo unspecified),-21%,-1%,-18%,.,.
N#CC1=C2SCC(O)(c3ccccc3)N2C(=O)CC1c1ccccc1 (stereo unspecified),-7%,-8%,22%,-12%,0%
COC(=O)c1c(NC(=O)COC(=O)c2ccc(Cl)cc2[N+](=O)[O-])sc2c1CCCCC2,-7%,28µM*,1%,1%,1%
O=C(NCc1ccc(Cl)cc1)NCC(F)(F)F,-18%,2%,-8%,30µM*,-5%
C=C1c2cccc(C(F)(F)F)c2O[C@H](C(=O)OCC)[C@@H]1CCCCCC,.,13%[88.6 µM],-14%,.,.
COc1ccc([N+](=O)[O-])cc1NC(=O)CCN1CCOCC1,-17%,13%,-24%,30µM*,-6%
COc1ccc(C(=O)c2sc3nc4c(c(C(F)(F)F)c3c2N)CN(C(C)=O)CC4)cc1OC,40µM*,-9%,-2%,.,.
N#Cc1cccc(-c2nccc(NCc3cccs3)n2)c1,.,-28%,?,.,.
CC1(C(=O)OCC(=O)Nc2ccc(C(N)=O)cc2)CC1(Cl)Cl (stereo unspecified),-22%,-1%,0%,4%,-2%
Cc1ccc(N2C(=O)C3N=NN(CC(=O)N4N=C(c5ccccc5)CC4c4ccccc4)C3C2=O)cc1 (stereo unspecified),-17%,-5%,-13%,-23%,-10%
Nc1nnc(CSCc2ccc(Cl)cc2)s1,-13%,2%,3%,-9%,-2%
CC(C)C(NS(=O)(=O)c1ccc2c(c1)OCCCO2)C(=O)O (stereo unspecified),1%,2%,45µM*,24µM*,-13%
Cc1ccc(S(=O)(=O)C(C#N)c2nc3ccccc3nc2N2CCCC2)cc1 (stereo unspecified),-19%,-28%,?,34µM*,-7%
CC(C)CC(CSc1ccc(Br)cc1)N1CCN(C)CCC1=O (stereo unspecified),.,.,-21%,.,.
Cc1ccc(C(=O)Nc2sc(C)c(-c3ccccc3)c2C(N)=O)cc1[N+](=O)[O-],-7%,-4%,-26%,19µM*,-1%
SMILES,USP1-UAF1 inh,GCN5L2 inh,VDR inh,PLK1 PBD inh,TSG101-PTAP inh
CC(=O)NC(c1ccco1)c1cc(Cl)c2ccc(N(C)C)nc2c1O (stereo unspecified),.,-10%,.,.,.
CCCCOC(=O)c1cccc(NC(=O)c2cc3ccccc3o2)c1,-22%,-10%,1%,.,.
Cc1ccccc1-c1cc(-c2ccccc2O)n[nH]1,-16%,-16%,0%,3.4µM*,-1%
COc1ccccc1C(=O)Nc1cc(-c2cccc(Br)c2)nn1-c1ccccc1,-21%,-5%,1%,.,.
CCC1CC2(C)NC(=O)c3c(sc4c3CC(C)(C)OC4)N2C1=O (stereo unspecified),-5%,-6%,?,12µM*,-6%
O=C(/C=C/c1ccccc1Cl)NNC(=O)c1ccncc1,-7%,-15%,9%,3%,-1%
CC(C)(C)c1ccc(S(=O)(=O)NCC(=O)Nc2sc3c(c2C(N)=O)CCCC3)cc1,-23%,-1%,-7%,27µM*,-7%
CCOC(=O)c1c(C)[nH]c(C(=O)COC(=O)c2ccc(F)c(S(=O)(=O)N3CCOCC3)c2)c1C,-1%,-1%,-6%,27µM*,-9%
COC(=O)C(C(=O)OC)[C@@H](NC(=O)OCc1ccccc1)c1ccccc1,.,.,15%,.,.
CC1(C)CC(NS(=O)(=O)c2ccc(Cl)cc2)CC(C)(C)N1,1%,-10%,89µM*,-8%,0%
Cc1ccc(NC(=O)C2CCCN(S(=O)(=O)c3ccc4[nH]c(=O)ccc4c3)C2)cc1Cl (stereo unspecified),-21%,-3%,4%,.,.
COC(=O)C1=C(C(=O)OC)C(C(=O)OC)N2C=CC=CC2=C1C(=O)OC (stereo unspecified),.,.,.,-2%,.
Cc1cc(/C=N/NC(=O)c2ccc(O)cc2)c(C)n1C1CC1,-5%,-3%,-19%,19µM*,-9%
O=C(Cn1c(=O)n(CCCS(=O)(=O)C2CCCCC2)c(=O)c2ccccc21)Nc1ccc(F)c(Cl)c1,-21%,0%,-4%,.,.
N=C1CCC(=N)c2c1c(O)c1ccccc1c2O,25µM*,?,?,?,?
O=C1CCCc2nc(N3CCN(C(=O)c4ccco4)CC3)ncc21,-12%,-23%,4%,3%,-4%
Fc1ccc(Nc2nc(-c3ccoc3)nc3ccccc23)cc1,.,-17%,16µM*,.,.
CCSc1ncc(Cl)c(C(=O)Nc2ccc(S(=O)(=O)N3CCCCC3CC)cc2)n1 (stereo unspecified),-18%,-13%,-1%,.,.
CN(C)c1ccc(C=c2c3cc([N+](=O)[O-])ccc3n3c2cc(-c2ccccc2)[n+]3C)cc1,?,.,?,2.7µM*,-2%
Cc1ccccc1NC(=O)COC(=O)Cc1ccsc1,-21%,-2%,-2%,27µM*,-9%
CCc1ccc(C(=O)/C=C/c2cnn(C)c2C)s1,-18%,-11%,5%,-6%,-3%
CSc1sccc1/C=C(/C#N)C(=O)c1ccco1,-17%,-5%,?,0.84µM*,-3%
Cc1oc2c(cc(NS(=O)(=O)c3ccc(C(C)C)cc3)c3ccccc32)c1C(=O)O,28µM*!,-20%,-3%,19µM*,-29%
COCCNCc1ccccc1,-2%,-14%,?,30µM*,-3%
COc1ccc(O)c(/C=N/c2sc(C)c(C)c2C#N)c1,8%,-8%,-14%,30µM*,29%
OCC1=C[C@@H](O)[C@@H]2C=CO[C@@H](OC3O[C@H](CO)[C@@H](O)[C@H](O)[C@H]3O)[C@H]12 (stereo partly specified),.,8%,4%,.,.
CCc1c(C)sc2c1CCN(C(=O)Nc1ccc(F)c(Cl)c1)C2c1ccc(F)cc1 (stereo unspecified),-9%,-15%,4%,.,.

# Bioassay records from PubChem.
